Most compounds without a hit are left out; they make up all but 11% or so of the library.
Tau fluor cs = counter-screen for tau fibril formation inhibitors | tau K18 P301L Alexa594 fluorescence, heparin fibrillization | Potency, µM (doses to about 57.7 µM), without a hit: at the highest dose activity change, negative = decrease | 280,000 tested, 0.93% active | AID 1463; further: potency means the concentration at half of the fitted maximal effect; nearly all actives have a fitted effect of over 55% in size
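Human K18 P301L tau (15 uM unlabeled plus 0.24 uM Alexa 594-labeled, final) in 100 mM sodium acetate pH 7 was mixed with compound and 20 uM heparin and incubated 6 hr at 37 C.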
Tau fibril FP = blocks human tau fibril formation measured by polarization | K18 P301L tau heparin fibrillization, Alexa594 FP, 6 h | P10636 | AID 1468 | 280,000 tested, 0.39% active | Potency, µM (doses to about 57.7 µM), for inactives: at the top dose activity, negative = inhibition, hits mostly inhibitors; further: potency means the concentration at half of the fitted maximal effect; nearly all actives have a fitted effect of over 55% in size
Target sequence (P10636 561-689 P618L limits assumed): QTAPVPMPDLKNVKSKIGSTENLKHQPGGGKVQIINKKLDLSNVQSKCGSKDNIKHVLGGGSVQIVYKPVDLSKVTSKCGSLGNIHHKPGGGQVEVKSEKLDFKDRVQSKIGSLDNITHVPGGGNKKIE
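Compound effects on tau fibrillization are measured by Alexa 594 fluorescence polarization (ex 555, em 632 nm). K18 P301L tau is used at 15 uM with 0.24 uM labeled tracer, and 20 uM heparin induces aggregation over 6 hr at 37 C.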
Sfp PPTase inh = inhibitors of Bacillus subtilis Sfp phosphopantetheinyl transferase | Q9F4F7 | Biochemical Sfp PPTase activity, qHTS | Potency, µM, without a hit: largest response in the series, negative = inhibition, actives largely listed as inhibitors | 310,000 tested, 3.5% active | AID 1490;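 further: the enzyme is Sfp with the accession as filed and its product quenches rhodamine fluorescence; potency means the concentration at half of the fitted maximal effect; 0% = enzyme reaction without inhibitor and -100% = no enzyme wells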
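Sfp 15 nM + cpd, 15 min RT; start w/ rhodamine-CoA 5 uM, BHQ-2-YbbR 12.5 uM (final); 50 mM Hepes pH 7.6, 10 mM MgCl2, 0.01% NP-40, 0.01% BSA; read 525/598 nm at 0 and 30 min.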
Tau ThT inhib = blocks human tau fibril formation measured by thioflavin T; Potency, µM (series often up to 57.4 µM), without a hit: at the highest dose activity, negative = inhibition, hits mostly inhibitors; P10636; 270,000 tested, 2.1% active; recombinant tau K18 P301L, heparin-induced fibrillization, ThT fluorescence; further: potency means the concentration at half of the fitted maximal effect; nearly all actives have a fitted effect of over 55% in size
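Fibril formation assay: tau K18 P301L at 15 uM with trace Alexa 594 label, heparin inducer 20 uM, pH 7 sodium acetate buffer, 37 C for 6 hr; endpoint ThT signal.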
G9a inh = G9a (human) methyltransferase inhibition; Q96KQ7; G9a H3K9 monomethylation, AlphaScreen, 2 h; Potency, µM (top dose mostly 102 µM), without a hit: top-dose activity, negative = inhibition, usual class: inhibitors; 350,000 tested, 8.8% active; further: potency means the concentration at half of the fitted maximal effect; nearly all actives have a fitted effect of over 75% in size
Target sequence (Q96KQ7 913-1193 limits assumed): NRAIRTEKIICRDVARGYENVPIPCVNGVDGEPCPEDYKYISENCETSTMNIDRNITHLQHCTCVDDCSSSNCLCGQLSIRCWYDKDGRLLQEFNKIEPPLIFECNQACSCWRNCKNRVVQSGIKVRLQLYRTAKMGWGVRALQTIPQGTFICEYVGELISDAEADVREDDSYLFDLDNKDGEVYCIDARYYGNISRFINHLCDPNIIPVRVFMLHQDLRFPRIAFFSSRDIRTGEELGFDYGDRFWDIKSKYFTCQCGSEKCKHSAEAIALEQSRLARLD
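Compounds were preincubated with 20 nM G9a for 15 min, after which biotinylated H3K9 peptide (500 nM) and SAM (20 uM) started a 2 h room-temperature reaction. Monomethylated product was quantified by antibody-based AlphaScreen chemiluminescence.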
Coupling enz = counter-screen for Giardia aldolase inhibitors: coupling enzyme system. 290,000 tested, 0.67% active. coupling enzyme system counterscreen, AmpLite Red fluorescence. AID 2472. activity change, negative = inhibition, % at 58.2 µM, hits read low; in the data active means activity change below about -30%
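Activity here indicates interference with the coupling reaction, not aldolase inhibition. Compounds at 57.5 uM final met coupling enzymes for 10 min at RT; substrate and AmpLite Red detection followed, with a 525/598 nm fluorescence read after 20 min.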
Numbers without * were called inactive; ? = inconclusive; · = not tested or not shown; [ ] = another dose, or the depositor's remark. Unless noted, the call rests on the fitted dose curve; in most records, active means well fitted curve in the direction sought with a large enough effect; inconclusive means small, poorly fitted or top-dose-only effect, or another doubt; inactive means no such curve, though single readings can be large; an effect the other way counts as inactive or inconclusive. Unless noted, on the % scale 0 is the no-effect control and ±100 the full control effect.

SMILES	Tau fluor cs	Tau fibril FP	Sfp PPTase inh	Tau ThT inhib	G9a inh	Coupling enz
CC1(C)O[C@@H]2[C@H](O1)[C@@H](CO)O[C@H]2n1cnc2c(=O)[nH]cnc21	·	·	·	·	6%[0.501 µM]	·
O=C(Nc1ncc(Br)s1)C(Cc1ccccc1)n1cccc1 (centres undefined)	?	-6%	-10%	0%	45µM*	-1
COc1ccc(C(=O)N2CCC(N3CCN(c4ccccc4)CC3)CC2)cc1OC	0%	4%	?	-10%	7.9µM*	-3
CCc1cc(-c2n[nH]c(C)c2-c2ccc3c(c2)OCCO3)c(O)cc1O	10µM*[quencher]	14%	6%	?	?	-2
CN(C(=O)Cc1ccccc1OC(=O)c1ccccc1)c1ccccc1I	·	·	-15%	·	·	6
COc1ccc(CNC(C)C2COc3ccccc3O2)c(OC)c1 (centres undefined)	-6%	-4%	-20%	-11%	10µM*	1
S=c1[nH]nc(C(c2ccccc2)C2CCCCC2)o1 (centres undefined)	-4%	4%	7%	2%	45µM*	12
COc1ccc(-c2nnc3ccc(SCC(=O)Nc4cc(C)on4)nn23)cc1	8%	-2%	-16%	8%	56µM*	2
Cc1c(NN=C(C#N)C#N)c(=O)n(-c2ccccc2)n1C	-14%	?	-76%	?	10µM*	-8
O=C(CN1CCN(S(=O)(=O)c2ccccc2F)CC1)NC1CCCC1	-9%	3%	-3%	-5%	?	2
CCOC(=O)c1sc(SC)c2c1CCC/C2=N/OC	4%[0.0958 µM]	4%[0.0958 µM]	6%	·	64%	-2
C/C(CS(=O)(=O)c1ccc(Cl)cc1)=N/NC(N)=S	-3%	1%	79µM*	-3%	-4%	-2
CCOc1ccc(NC(=O)c2c(NCc3cccs3)sc3c2CCC(C)C3)cc1 (centres undefined)	-24%	4%	·	?	?	·
Cc1ccsc1CN(C)CC(=O)Nc1cccc(S(=O)(=O)N(C)c2ccccc2)c1	·	·	·	·	-11%	·
O=C(NNC(=O)c1cccc(C(F)(F)F)c1)c1ccncc1	·	·	16%	·	25µM*	4
COc1ccccc1-c1cc(C(=O)Nc2sc3c(c2C#N)CCCC3)no1	-22%	?	·	35µM*	3.2µM*	·
CCCS(=O)(=O)c1nc(S(=O)(=O)c2ccc(C)cc2)c(NCc2ccco2)s1	-18%	0%	-6%	-8%	40µM*	2
O=C(C1=C(O)C(=O)N(CC2CCCO2)C1c1ccccc1F)c1ccco1 (centres undefined)	·	·	5%	·	40µM*	-2
CCN(CC)CCCNC(=O)CN1C(=O)CCn2nc(-c3cn(C)c4ccccc34)cc21	4%	-3%	·	6%	-2%[59 µM]	·
CS(=O)(=O)c1ccc(S(=O)CC(=O)Oc2ccc(Cl)cc2)c([N+](=O)[O-])c1 (centres undefined)	-25%	?	?	3.5µM*	6.3µM*	-27
Cc1ccccc1-n1ccnc1SCC(=O)NCc1ccco1	-14%	-2%	3%	?	-3%	0
CCOC(=O)c1ccccc1-c1csc(N)n1	8%	11%	-4%	0%	10%[59 µM]	1
CCC(=O)N1c2ccccc2NC2=C(C(=O)CCC2)C1c1ccc(N(C)C)cc1 (centres undefined)	-26%	?	9%	-10%	50µM*	3
Cc1cc(C)nc(Nc2nc(=O)c3ccccc3s2)n1	-2%	-12%	?	-12%	40µM*	1
CC(C)(C)c1cc(CCC(=O)NNC(=S)NC(=O)c2ccccc2)cc(C(C)(C)C)c1O	-15%	-4%	56µM*	-12%	28µM*	0
SMILES	Tau fluor cs	Tau fibril FP	Sfp PPTase inh	Tau ThT inhib	G9a inh	Coupling enz
COc1ccccc1N1CCN(S(=O)(=O)c2ccc(-n3cnnn3)cc2)CC1	-22%	-10%	16%	-10%	0%	·
COC(=O)[C@@]1(Cc2ccc(OC)cc2)[C@@H]2C(=CC(=O)[C@H]2CC(=O)C(=O)N2CCCC2)CN1C(=O)c1ccccc1	-6%	-1%	2%	?	?	-4
c1ccc2c(c1)CCOC2CNCCCN1CCCCC1 (centres undefined)	-8%	2%	15%	-9%	22µM*	0
CCC1CCc2sc(C(=O)N(C)CC(=O)Nc3ccc(OC)cc3)cc2C1 (centres undefined)	·	·	·	·	-9%	·
CCCCN1C=CC(=C2C(=O)c3ccccc3C2=O)C=C1	-3%	0%	20%	?	50µM*	-6
COc1ccc(N2CC(NC(=O)c3ccc(S(=O)(=O)N4CCOCC4)cc3)CC2=O)cc1 (centres undefined)	-5%	?	·	0%	23%[59 µM]	·
CCOc1cc(/C=C2\CN(C)C/C(=C\c3ccc(O)c(OCC)c3)C2=O)ccc1O	·	·	-11%	·	35µM*	0
Cn1c(=O)c(=O)n(C)c2cc(N3CCCC3)c(NC(=O)c3ccccc3F)cc21	-14%	-14%	·	-12%	4%[59 µM]	·
Cc1[nH]c2ccccc2c1-c1csc(NC(=O)CSCCO)n1	?	?	7%	?	71µM*	-4
NNC(=O)c1oc2nc(-c3cccs3)cc(-c3ccco3)c2c1N	·	·	-9%	·	-7%	-1
O=C(CSc1nc(-c2ccccc2)c2ccccc2n1)Nc1ccc(F)cc1	-2%	?	·	7%	1%[59 µM]	·
CCOC(=O)CCCNC(=O)c1cncc(O)c1	-4%	4%	17%	3%	56µM*	3
Cc1occc1-c1nnc(-c2cc([N+](=O)[O-])cc([N+](=O)[O-])c2)o1	5%	5%	?	10%	32µM*	-10
CC1CCN(C(=O)C2c3ccccc3C(=O)N3CCc4ccccc4C23)CC1 (centres undefined)	-18%	-6%	-2%	-18%	-33%	4
Cc1ccc2c(c1)C(=O)C(=O)N2CCCOc1ccccc1	-13%	8%	21%	?	35µM*	0
O=c1ccc(-c2ccc(S(=O)(=O)Nc3cccc([N+](=O)[O-])c3)s2)n[nH]1	·	·	3%	·	71µM*	·
CCc1ccccc1OCCCN1CCCC1	·	·	-2%	·	50µM*	0
CON(C)S(=O)(=O)c1cccc(C(=O)Oc2ccc(N(C)S(=O)(=O)c3ccccc3)cc2)c1	·	·	17%	·	4%	-1
O=C(NNC(=O)c1ccc(Br)cc1)c1ccncc1	·	·	21%	·	-34%[0.501 µM]	-10

Source: PubChem (National Center for Advancing Translational Sciences (NCATS))
